“And” between values parts separate entries of the source, which are not always exact repeats. Identical values can stand only once. Screen size: about 120,000 compounds; about 5,300 (4.4%) were called active. Where a call stands in place of a potency, no number is given. About 22% were inconclusive and are not listed. Calls come from the whole dose curve; as a rule, active = well fitted inhibition curve with a large enough effect; inconclusive = small, poorly fitted or top-dose-only effect; inactive = no such curve, though single readings can be large or run the other way. For the sample, actives were picked, then their nearest neighbours and some compounds at random. Some compounds were tested as several samples or in several runs, with calls that do not always agree.
Experiment: qHTS Primary assay for Inhibitors of Plasmodium falciparum Dd2 growth in vitro; note: nearly all actives have a fitted effect of over 65% in size
Conditions: P. falciparum Dd2 growth, SYBR Green, 72 h; series mostly up to 28.9 µM
Procedure, shortened: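 Readout: SYBR Green fluorescence, 485 nm excitation, 535 nm emission, after ~16 h lysis at 37C. Before that, Dd2-infected red cells (2.5% hematocrit) grew 72 h with compound, 29 uM top final concentration.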
Potency is the fitted concentration of half-maximal effect.

Compound	Potency	outcome
O=C(CCc1conc1-c1ccccc1)NCc1ccco1	inactive	
Cc1cc2nc3n(c(=O)c2n1CC(=O)NC(C)CCc1ccccc1)CCCC3 (stereo unspecified)	inactive	
CCN1CCN(c2ncc3c(n2)CC(c2ccccc2O)CC3=O)CC1 (stereo unspecified)	8.91 µM (active)	
Cc1cccc(C)c1-c1nc(C(=O)N2CCN(c3ncccn3)CC2)n2ccccc12	inactive and 12.6 µM (active)	
COc1ccc(-c2noc([C@@H]3CCCN3C(=O)CCc3ccccc3)n2)cc1	inactive	
O=C(c1cccc(-n2cnnc2)c1)N(Cc1ccsc1)CC1CCCO1 (stereo unspecified)	inactive	
O=C(NCC1CC1)C1CCCN(C2CCN(Cc3ccncc3)CC2)C1 (stereo unspecified)	inactive	
Cc1cc(N2CCN(c3cccc(C(F)(F)F)c3)CC2)n2nc(-c3ccccc3)nc2n1	inactive	
CCn1c(=O)c2ccnn2c2ccc(C(=O)NC3CCCCC3)cc21	inactive	
CN1CCc2c([nH]c3ccccc23)C12CCN(C(=O)c1nccc3ccccc13)CC2	inactive	
COc1ccccc1Oc1ncccc1CNC(=O)c1ccc2n[nH]nc2c1	inactive	
c1ccc(CN2CCNc3cc(NCc4cccnc4)ncc3C2)cc1	inactive	
COC1C(=O)N(C2CCN(Cc3ccc(O)cc3)CC2)C12CCOCC2 (stereo unspecified)	inactive	
C=C(C)COc1ccccc1C(=O)NC(C(=O)O)c1c(C)n[nH]c1C (stereo unspecified)	inactive	
CC1=C[C@@H](CNC(C)C)[C@H](C(C)C)C[C@H]1Cc1nnc(-c2ccncc2)o1	inactive	
O=C(Nc1ccc(OC(F)(F)F)cc1)c1cc2c(=O)n3ccccc3nc2s1	inactive	
Cc1ccc(NC(=O)Nc2ccc(C)n(CC(=O)NCCN3CCCC3)c2=O)cc1	inactive	
O=[S+]([O-])(Nc1cccnc1)c1ccc2c(c1)OCCN(Cc1ccc(F)cc1)C2	inactive	
CNC(=O)[C@@H]1C[C@H](n2cc(CN(C)C(=O)c3cccc(F)c3F)nn2)CN1	inactive	
CC(C)(C)CC(=O)N1CC[C@@H](CC(=O)O)[C@@H](CCN2CCN(c3ccc(F)cc3)CC2)C1	inactive	
COc1cccc(S(=O)(=O)N2CCCN(C(=O)C3CC3)c3ccccc32)c1	inactive	

Compound	Potency	outcome
COc1cc2c(=O)c(S(=O)(=O)c3ccc(C(C)C)cc3)cn(Cc3ccccc3C)c2cc1OC	8.91 µM (active)	
CC(Cn1cncn1)Nc1nc(-c2ccncc2)nc2c1cnn2C (stereo unspecified)	inactive	
Cc1nn2c(c1-c1ccccc1-c1ccccc1)N(CC1CC1)CCC2	0.316 µM (active)	
CCn1ncc(N2CCC(NC(=O)c3ccccc3OC)CC2)cc1=O	inactive	
Cc1ccc(S(=O)(=O)c2c(Nc3cccc(Cl)c3)sc(C(=O)c3ccc4c(c3)OCO4)c2N)cc1	7.94 µM (active)	
Cc1ccccc1-c1ccc(C(=O)NCCCn2ccnc2C(C)C)cn1	inactive	
COc1ccc2c(c1)c(=O)c(C(=O)c1ccccc1)cn2CC(=O)Nc1ccc2c(c1)OCCO2	inactive	
CCOC(=O)c1c(C)[nH]c(C)c1S(=O)(=O)N(C)CC(=O)N1CCN(c2ccccc2)CC1	inactive	
COc1ccc(CCNC(=O)c2ccc3c(c2)nc(C)n3-c2ccc(Br)cc2)cc1OC	inactive	
O=C(c1ccccc1)N1Cc2ccccc2CC2(CCCN2CC2CCNC2)C1 (stereo unspecified)	inactive	
CN1c2cc(C(=O)Nc3ccccc3)ccc2C(=O)N2CCCCCC21 (stereo unspecified)	inactive	
Oc1ccccc1CN1CCOC[C@H]1c1ncc(-c2ccc(C(F)(F)F)cc2)[nH]1	1.26 µM (active)	
C[S+](=O)([O-])N1CCC(Cn2ccc3c(N4CCOCC4)nc(-c4cccc(O)c4)cc32)CC1	inactive	
O=C(NCc1ccco1)C1CCCN(c2cnn(Cc3ccccc3)c(=O)c2)C1 (stereo unspecified)	inactive	
CCn1ncc(N2CCC(NC(=O)CCOC)CC2)cc1=O	inactive	
CCn1cc(CN2CC[C@H]3C(=O)NCCCCCCN(Cc4ccncc4)[C@@H]3C2)c(C)n1	inactive	
CSc1ccccc1NC(=O)CCS(=O)(=O)c1nc(-c2cccs2)cc(C(F)(F)F)n1	inactive	
CC(C)(C)C(=O)N1CC[C@@H](CC(=O)O)[C@@H](CCN2CCN(c3cccc(C(F)(F)F)c3)CC2)C1	inactive	
Cc1ccc(Oc2c(C(F)(F)F)oc3c(CN4CCCCC4)c(O)ccc3c2=O)cc1	3.55 µM (active)	
O=C(NCc1cccnc1)c1nc(-c2ccc(Cl)nc2)c2cnccn12	inactive	
COCc1nnc(NC(=O)C2c3ccccc3C(=O)N(C3CCCC3)C23CCCC3)s1 (stereo unspecified)	7.94 µM (active)	

Compound	Potency	outcome
COC(=O)c1cnn(-c2ccc(C(=O)Nc3ccc(OC(F)(F)F)cc3)cc2)c1N	1.58 µM (active)	
CN(C)c1nc2c(c(=O)[nH]1)CCN(Cc1ccncc1)CC2		inactive [at 5.79 µM]
CCOc1ccc(OCC)c(Nc2nc3ccccc3n3nnnc23)c1	inactive	
Cc1cnn(CCC(=O)N2CC(F)(F)C[C@H]2c2nnc(C)o2)c1	inactive	
COC1C(=O)N(c2cccc(F)c2)C12CCN(C(=O)NCc1ccc(C)cc1)CC2 (stereo unspecified)	inactive	
COC(=O)N1CCC2(CC1)C(=NC1CCCC1)NC(=O)N2c1cc(F)cc(F)c1	inactive	
O=c1c2ccccc2n(Cc2cccc(Cl)c2)c(=O)n1Cc1ccccc1	inactive	
Cc1ccc(-c2cn3c(n2)sc2cc(C(=O)NCc4cccs4)ccc23)c(C)c1	11.2 µM (active)	
O=c1n(CC2CC2)nc2n1CCC(NS(=O)(=O)Cc1ccccc1)CC2 (stereo unspecified)	inactive	
CCC(CC)C(=O)N1CCC(N2CCCC(C(=O)NCc3ccccc3)C2)CC1 (stereo unspecified)	10 µM (active)	
CC1=C[C@@H](CNC(=O)NC(C)C)[C@H](C(C)C)C[C@H]1Cc1nnc(-c2ccncc2)o1	inactive	
CCOc1ccccc1C(=O)N1CCC(Oc2ncccc2C(=O)N(C)C)C1 (stereo unspecified)	inactive	
Cc1ccc(C(=O)CC2(O)C(=O)N(CCc3ccccc3)c3ccc(Br)cc32)cc1 (stereo unspecified)	10 µM (active)	
Cc1ccc(NC(=O)N2CC[C@H]3C(=O)NCCCCCN(Cc4cccnc4)[C@@H]3C2)cc1C	8.91 µM (active)	
Cn1cnc(C(=O)N2CCC(OC3CCN(S(C)(=O)=O)CC3)CC2)c1	inactive	
CC1=C[C@@H](CNC(=O)COc2ccccc2)[C@H](C(C)C)C[C@H]1CC(=O)NCc1ccccn1	inactive	
O=C(NCCc1ccc(Cl)cc1)c1ccc2nc(CCc3ccccc3)oc2c1	inactive	
Cn1cc(CNC(=O)C[C@@H]2C[C@H]3O[C@H](CNC(=O)Nc4cccs4)[C@@H](O)[C@H]3O2)cn1	inactive	
CC(C)CNC(=O)N1C[C@@H](Oc2cccnc2)C[C@H]1C(=O)N1CCOCC1	inactive	

— PubChem BioAssay AID1347417 (National Center for Advancing Translational Sciences (NCATS), 2020)
